FMDV antiviral – blocks foot and mouth disease virus | hit rate 1.2% among 410,000 | Potency, µM (highest dose often 57.9 µM), for inactives: at the top dose activity change, negative = inhibition, actives largely listed as inhibitors | AID 1159524 | FMDV antiviral cell-based qHTS; calls by dose curve; tested in HEK293T cells; note: read-out not given here; potency is the fitted concentration of half-maximal effect; % is set by controls: 0 for no effect and ±100 for the full control effect; nearly all actives have a fitted effect of over 45% in size
Shiga toxin inh – inhibitors of Shiga toxin in Vero cells; Vero cells, Shiga toxin protein synthesis inhibition reporter; inhibition, % at 38.7 µM; hit rate 9.2% among 290,000; AID 2315; in the data active = inhibition mostly above about 28%, no sharp cut-off; inactive = mostly below about 43%; note: 0% is about no effect
Sm TGR block – blocks Schistosoma mansoni thioredoxin glutathione reductase; AID 485364; hit rate 3% among 360,000; purified TGR, DTNB reduction, TNB absorbance 405 nm; Potency, µM (top dose mostly 114 µM), for inactives: at the top dose activity change, negative = inhibition, most hits filed as inhibitors; active = well fitted inhibition curve with a large enough effect; inconclusive = small, poorly fitted or top-dose-only effect; inactive = no such curve, though single readings can be large or run the other way; note: potency is the fitted concentration of half-maximal effect; % is set by controls: 0 for no effect and ±100 for the full control effect; nearly all actives have a fitted effect of over 60% in size
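TGR 20 nM + NADPH 100 uM (dispensed conc.), cpd preinc 15 min RT; start with NADPH (500 uM addition) then DTNB (15 mM addition). Kinetic TNB absorbance, 405 nm filter. Four-parameter Hill fit across titration.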
CHX counter – counter-screen for Shiga toxin inhibitors: cycloheximide protein synthesis inhibition | cell reporter, cycloheximide protein synthesis inhibition counterscreen | max response, % | hit rate 12% among 300,000; in the data active = max response mostly above about 13%, no sharp cut-off; inactive = mostly below about 14%; note: read at 38.3 µM for the half of the compounds with a filed dose; 0% is about no effect
An asterisk follows results filed as active; ? = inconclusive; · = no result shown; + = active, no number; ! = not confirmed by another sample. In the library only some 12% were active in any assay of this set; here they are far more common.

SMILES	FMDV antiviral	Shiga toxin inh	Sm TGR block	CHX counter
COc1ccc(C(=O)COC(=O)c2ccc3c(c2)NC(=O)CS3)c(OC)c1	?	·	-8%	·
COc1ccc(CCNC(=O)CCCCn2c(=O)c3ccccc3n(CC(=O)Nc3ccc(C)cc3C)c2=O)cc1OC	-14%	·	8%	·
Cc1ccccc1N1CCN(S(=O)(=O)c2nnc(NC(=O)c3ccc(C(C)C)cc3)s2)CC1	?	·	-1%	·
O=c1cc(N2CCN(c3ccc(F)cc3)CC2)[nH]c(=O)n1-c1cccc(Br)c1	3%	·	?	·
O=C(CSc1n[nH]c(-c2ccccc2)n1)NCCCc1ccccc1	-24%	·	0%	·
Cc1nn(-c2ccc(F)cc2)c(-n2cccc2)c1C(=O)NCCc1ccc(Cl)cc1	?	·	2%	·
Cc1ccc(/C(N)=N/OC(=O)c2cccc(Cn3cc(C(F)(F)F)ccc3=O)c2)cc1	?	12	6%	3
COC(=O)c1cc(-c2ccc(C)cc2)c2c(=O)n(C)c(=O)n(C)c2n1	11%	·	3%	·
O=C(Nc1ccc(F)cc1)Nc1ccc(N2CCOCC2)c2nonc12	41%	38	·	18*
CCOC(=O)C1=C(CS(=O)(=O)c2ccccc2)NC(=O)NC1c1ccccc1OCC (stereo not given)	-13%	-7	25µM*	-1
Cc1ccc2[nH]c3c(NCc4ccco4)ncnc3c2c1	-10%	87*	-28%	19*
COc1ccc(OCC#CCN2CC(C)OC(C)C2)cc1 (stereo not given)	-1%	6	7.1µM*	-2
COc1ccc2[nH]c(-c3cccc(F)c3)cc(=O)c2c1	56%	52*	-2%	27*!
CCN(CC)c1ccc(NC(=O)/C=C\c2ccccc2Cl)cc1	·	64*	-24%	27*
Cc1cc(C)cc(NC(=O)c2ncn(-c3ccccc3)n2)c1	63%	·	2%	·
Cc1nnc(SCc2cccc(Oc3ccccc3)c2)n1N	23%	5	-4%	21*
CCOc1cc(/C=N/NC(=O)c2cc(C)n(-c3ccc(F)cc3)c2C)ccc1O	-29%	87*	56µM*	22*
Cc1cc(C)c(NC(=O)C2CCN(C(=O)N3CC(C)Oc4ccc(Cl)cc43)CC2)c(C)c1 (stereo not given)	?	·	0%	·
O=C1C=C(N2CCOCC2)C2(CCCCC2)O1	-9%	85	1%	28*
O=C(/C=C/c1ccccc1)c1cc(Br)ccc(=O)c1O	?	23	3.2µM*	-2
Cc1ccc(OCC(=O)Nc2ccc3nc(SCC(=O)N4CCCC4)sc3c2)cc1	?	·	0%	·
N=C1C(c2ccccc2)=C(O)CN1Cc1ccco1	-3%	9	-6%	2
CCC(=O)Oc1ccc(-c2nc(-c3cccnc3)no2)cc1	1%	32*	1%	22*
Cc1cc(=O)oc2cc(NC(=O)c3ccccc3OC(F)F)ccc12	67%	115*	-11%	30*
CCCC(=O)Nc1ccc(C(=O)NN=C(C2CC2)C2CC2)cc1	-6%	3	0%	-1
SMILES	FMDV antiviral	Shiga toxin inh	Sm TGR block	CHX counter
Cc1cc(C(=O)Nc2ccccc2)oc(=O)c1	42%	45*	?	48*
CCCOC1CCCN(C(=O)CCc2nnc(Cc3cccc(C)c3)o2)C1 (stereo not given)	42%	95*	-5%	47*
O=c1c2oc3ccccc3c2n(Cc2cccc(F)c2)c(=O)n1Cc1ccco1	?	·	-31%	·
S=C(NCc1ccccc1)Nc1nccs1	22%	14	3.2µM*	11
CCN(CC)CCn1c(NCc2ccccn2)nc2ccccc21	-24%	11	2%	-6
Cc1ccc(CS/C(Nc2ccccc2C)=C(\C#N)C(=O)NCc2ccco2)c(C)c1	-27%	91*	-6%	66*
ClCc1nnc(-c2cc3c(s2)CCCC3)o1	-30%	67*	-8%	50*
O=C(Nc1ccc(F)cc1F)N1CCCC(c2nc(-c3ccc(F)cc3)no2)C1 (stereo not given)	-24%	41	·	23*
O=C(CC1C(=O)N(c2ccc(F)cc2)C(=O)N1Cc1cccnc1)Nc1ccc(F)cc1 (stereo not given)	11%	·	-5%	·
COc1ccc(NC(=O)c2oc3ccccc3c2NC(=O)Cc2cccs2)c(OC)c1	0%	·	-3%	·
Cc1ccc(-c2nnc(SCC(=O)Nc3ccccc3F)o2)cc1	-9%	-3	-24%	16*
C=CCc1ccc(OCC(O)COCC)c(OC)c1 (stereo not given)	42%	127*	43%	36*
CC(=O)NNc1nc2ccccc2s1	8%	10	-23%	1
COc1cc(C2c3c(-c4ccccc4O)n[nH]c3C(=O)N2Cc2ccco2)ccc1OCC(C)C (stereo not given)	-21%	·	-2%	·
Cc1ccnc2nc(C(=O)Nc3nccs3)nn12	44%	29	-10%	22*
Cc1cc(C)c2c(C)c(C(=O)N3CCC(c4nc5ccccc5s4)CC3)oc2c1	-24%	·	?	·
Cc1ccc(N2C(=O)c3oc4cc(C)c(C)cc4c(=O)c3C2c2cccc(O)c2)nc1 (stereo not given)	-3%	·	0%	·
CNC1C(O)[C@@H]2OC(O[C@@H]3C(O)C(O)C(N)C[C@H]3N)C(N)C[C@H]2O[C@H]1O[C@@H]1OC(CO)C(N)C(O)C1O (stereo not given in full)	-11%	·	·	·
COc1ccc(NC(=O)c2c(NCc3cccs3)sc3c2CCCC3)c(OC)c1	70%	·	-5%	·
O=C(COc1ccccc1)Nc1nc(-c2cccnc2)cs1	-14%	·	-1%	·
CN1C(=O)N(C)C(=O)C2(Cc3cc(NC(=O)c4ccc(F)cc4)ccc3N3CCCC32)C1=O (stereo not given)	-2%	15	40µM*	10
O=[N+]([O-])c1ccccc1-c1cc(-c2ccccc2O)n[nH]1	13%	69*	-9%	75*
O=C(COc1ccccc1Cl)NCc1ccco1	64%	30	-31%	23*
O=[N+]([O-])c1ccc(CNc2ccc(Cl)cc2)s1	?	28	?	13*
COc1ccc(CN(C(=S)Nc2ccccc2)C2CC(=O)N(c3ccc(F)cc3)C2=O)cc1 (stereo not given)	5%	35	4%	31*
SMILES	FMDV antiviral	Shiga toxin inh	Sm TGR block	CHX counter
Cc1ccc(C(=O)N(Cc2nnc(-c3ccccc3Cl)o2)C2CC2)o1	22%	·	·	·
CC(C)(C)[C@H]1C=C(C(N)=O)O[C@@H](OCc2ccc(CO)cc2)C1	8%	40	-14%	13*
Cc1nc(CC(=O)Nc2nc(C(C)(C)C)cs2)cs1	-13%	88*	5%	17
CSCC[C@H](NC(=O)[C@@H]1Cc2ccccc2CN1)C(=O)NC(C)c1ccccc1 (stereo not given in full)	-15%	8	0%	8
Cc1ccc2[nH]c(-c3cccc(F)c3)cc(=O)c2c1	38%	+!	-19%	15*!
Cc1cc(NC(=O)Nc2nnc(N(C)Cc3ccccc3)s2)ccc1Br	-21%	·	0%	·
C/C=C/Cn1c(N2CCCCCC2)nc2c1c(=O)[nH]c(=O)n2C	?	22	-14%	-4
COc1ccc2[nH]c3c4c(ccc3c2c1)C(=O)C=CC4=O	14µM*	89*	0.71µM*	38*
COc1ccc(NC(=O)c2oc3ccccc3c2NC(=O)c2cc3ccccc3o2)c(OC)c1	-2%	·	4%	·
Clc1ccc(-c2nsc(N3CCOCC3)n2)c(Cl)c1	19%	72*	0%	34*
CCOC(=O)CC(=O)CSc1nc2c(cc1C#N)CCCCC2	57%	84*	0%	46*
CC(C)CN(CCNC(=O)c1cc(-c2ccc(Cl)s2)nc2ccccc12)CC(C)C	-10%	·	4%	·
CCN(c1ccc(Cl)cc1)S(=O)(=O)c1nnc(NC(=O)C2CCCCC2)s1	-18%	·	3%	·

Source: PubChem
